Screens deposited in PubChem by several laboratories.
This is a sample that favours compounds with a hit; in the whole collection about 4.2% have one here.
tim23-1 inh: growth inhibitors of tim23-1 mutant yeast, primary screen, luminescence, uHTS; S. cerevisiae tim23-1 growth, BacTiter-Glo luminescence, 24 h; inhibition, % at 20 µM; 330,000 compounds, 1.3% hits;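 active = growth inhibition of the mutant yeast at or above 50%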;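 also: temperature-sensitive mutant grown at 25 °C; plate controls were DMSO-treated mutant yeast for no effect and medium wells lacking yeast for full effect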
NLRP3 yeast inh: NALP3 inflammasome inhibitors in reconstituted yeast, primary screen, luminescence, uHTS. inhibition, % at 10 µM. 330,000 compounds, 0.39% hits. Yeast reconstituted NLRP3/ASC/caspase-1, beta-gal luminescence, 24 h;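 active = inhibition of 50% or more; inactive = inhibition below 50%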;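 also: plate controls were induced DMSO wells for no effect and uninduced yeast grown without galactose for full effect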
NALP1 yeast inh: NALP1 inflammasome inhibitors in reconstituted yeast, colorimetric, S. cerevisiae, triplicate retest; S. cerevisiae NALP1/ASC/caspase-1 growth, X-gal OD620, 72 h; inhibition, % at 10 µM; AID 2071, 2009; 280,000 compounds, 0.61% hits; in the data active = inhibition mostly above about 24%, no sharp cut-off; inactive = mostly below about 32%
tim10-1 inh: growth inhibitors of tim10-1 mutant yeast, primary screen, luminescence, uHTS; inhibition, % at 20 µM; AID 463190, 2010; S. cerevisiae tim10-1 ts strain growth, BacTiter-Glo, 24 h; 330,000 compounds, 2.2% hits;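 active = inhibition of at least 40%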;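 also: mutant grown at 25 °C; 0% = DMSO wells with yeast and 100% = wells holding no yeast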
TIM10 inh: growth inhibitors of isogenic TIM10 control yeast, primary screen, counter-screen for tim10-1 yeast inhibitor project, luminescence, uHTS | inhibition, % at 10 µM | 330,000 compounds, 1.4% hits | S. cerevisiae TIM10 strain growth, BacTiter-Glo luminescence, 24 h;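 active = inhibition of 40% or more at the single tested concentration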;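 also: wild-type TIM10 isogenic control strain grown at permissive 25 °C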
PfHsp90 set2: growth inhibition of PfHsp90-expressing yeast, primary screen, antimalarial PfHsp90 inhibitor project, S. cerevisiae, BacTiter-Glo luminescence, single point, set 2; BacTiter-Glo ATP, 48 h; yeast lacking PDR1 and PDR3 efflux regulators; inhibition, % at 9.4 µM; 310,000 compounds, 0.32% hits; AID 504621, 2011;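 active = every replicate shows inhibition above about 80%, whatever the replicate mean, limit read from the data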;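 also: 0% = DMSO neutral controls and 100% = 20 µM radicicol positive controls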
tim10-1 conf: growth inhibitors of tim10-1 mutant yeast, confirmation, single concentration, luminescence, S. cerevisiae; AID 463213, 2010; shares compounds with tim10-1 inh; 7,400 compounds, 56% hits; S. cerevisiae tim10-1 ts strain growth, BacTiter-Glo, 24 h; inhibition, % at 20 µM;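 active = inhibition of yeast growth at or above a set limit in either of two repeat tests at 20 µM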;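 also: tim10-1 mutant grown at permissive 25 °C to find synthetic lethal compounds; 0% = DMSO yeast wells and 100% = medium wells without yeast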
An asterisk follows results filed as active; i = inactive; ? = inconclusive; . = no result shown.

SMILES	tim23-1 inh	NLRP3 yeast inh	NALP1 yeast inh	tim10-1 inh	TIM10 inh	PfHsp90 set2	tim10-1 conf
Cc1c(Cl)cccc1NC(=S)N1CCc2ccccc2C1	30	-7	8	51*	38	15	25
CCOC(=O)c1ccc(S(=O)(=O)N2CCN(c3ccccn3)CC2)cc1	10	6	11	6	7	-3	.
C=CCN=c1scc(-c2ccc(F)cc2)n1/N=C/c1ccccn1	27	-7	36	41*	35	-42	14
COc1ccc(/C=C/C(=O)NCc2cn(C)nc2C)cc1COc1ccc(Br)cc1	23	-5	4	40*	19	-10	11
CC1(C)C2CCC(C2)C1C/C=N/NC(N)=S (centres undefined)	30	-27	-6	46*	17	8	-6
O=C(OCCOc1cccc(Cl)c1)C1CCN(S(=O)(=O)c2ccccc2)CC1	38	10	16	44*	9	-17	25
S=C(Nc1ccc2[nH]ccc2c1)NC1CCCCC1	24	18	5	42*	35	18	8
Cc1sc2ncnc(N3CCOCC3)c2c1C	8	15	2	17	11	8	.
Fc1ccc(-c2nn3c(C4COc5ccccc5O4)nnc3s2)cc1 (centres undefined)	25	2	7	47*	34	-144	43*
COc1ccc(-c2oc3cccnc3c2/C=C/c2ccc(OC)c(OC)c2)cc1	37	22	-14	41*	18	-9	14
COc1cccc(CN2C(=O)[C@H]3Cc4c([nH]c5ccccc45)C(C)(C)N3C2=O)c1	31	5	.	45*	35	9	30
c1ccc(-c2cc(-c3nc4ccccc4[nH]3)c3ccccc3n2)cc1	40	30	26	51*	22	-2	38*
COc1cccc2cc(C(=O)NCc3ccc(Cl)cc3)c(=N)oc12	32	0	25	31	25	8	.
Cc1ccc(C)c(NC2CCCCC2NS(=O)(=O)c2ccccc2)c1 (centres undefined)	37	5	14	46*	25	13	22
CCOC(=O)c1ccc(NC(=O)CCc2nc(-c3ccccc3Cl)no2)cc1	30	19	.	41*	34	-16	29*
O=C(/C=C/c1ccc(OC2CSC2)cc1)c1ccccc1	26	40	6	44*	23	-50	33*
CC(Sc1nnc(NC2CCCCC2)s1)C(=O)Nc1ccc2c(c1)C(=O)c1ccccc1C2=O (centres undefined)	23	24	33	42*	17	-8	19
Cc1[nH]n(-c2ccc(Cl)c(Cl)c2)c(=O)c1CCO	31	2	14	43*	20	-17	19
O=C(N/N=C1\CCCc2ccccc21)c1ccc([N+](=O)[O-])cc1	25	-6	-64	46*	22	-50	26
CCC(=O)c1ccc(OCC(=O)Nc2nc(-c3cccnc3)cs2)cc1	-12	12	.	-12	-24	-37	.
Cn1cncc1C(=O)c1ccccc1	11	18	25	1	9	-10	.
CC(=O)[C@H]1[C@H](C#N)C[C@H]2[C@@H]3CC=C4C[C@@H](O)CC[C@]4(C)[C@H]3CC[C@@]21C	39	9	26	41*	36	-5	34*
Cc1cc(-c2ccc(C)c(S(=O)(=O)NCC3CCN(Cc4ccc(F)cc4)CC3)c2)on1	-24	15	15	42*	-11	-11	-81
Fc1ccc(OCCCCCN2CCCC2)cc1	-6	21	-6	4	3	17	.
Cc1cccc(NC(=S)NCCSc2ccc(Cl)cc2)c1	28	16	9	45*	35	22	26
SMILES	tim23-1 inh	NLRP3 yeast inh	NALP1 yeast inh	tim10-1 inh	TIM10 inh	PfHsp90 set2	tim10-1 conf
NS(=O)(=O)c1ccc(CCNCc2ccccc2OCc2ccc(F)cc2)cc1	6	5	31	15	-13	-6	.
C=CCC1(CC=C)CCCN1C(=O)c1cc(COc2cccc(OC)c2)on1	16	12	9	13	-3	-5	.
CC1=C(C(=O)Nc2cccc(C(=O)N3CCN(c4cccc(C(F)(F)F)c4)CC3)c2)SCCO1	32	14	-2	21	6	26	.
C=CC[n+]1c(-c2ccc(C)cc2)csc1Nc1c(C)n(C)n(-c2ccccc2)c1=O	39	17	-3	41*	30	-2	24
C=CCSc1nc2ccccc2n1C(=O)/C=C/c1ccc(OC)c(OC)c1	.	.	14	.	.	20	.
C[C@H](CO)N1C[C@H](C)[C@@H](CN(C)C(=O)Nc2ccc(C(F)(F)F)cc2)Oc2ccc(NC(=O)Nc3ccc4c(c3)OCO4)cc2C1=O	18	5	.	4	8	6	.
CC(C)(C)C(=O)C(Cc1ccccc1Cl)n1cncn1 (centres undefined)	i	0	29	-16	-40	?	.
Clc1cccc(N/N=C/c2ccc(N3CCOCC3)s2)c1	27	23	7	-15	-13	0	.
O=[N+]([O-])c1ccccc1/C=C/C=N/n1c(-c2ccccc2)n[nH]c1=S	29	17	25	42*	36	28	36*
CC(C(=O)NCC1CCCCC1)N1CCc2ccccc2C1 (centres undefined)	17	4	0	12	1	-3	.
Cc1ccc(C(C)C)c(OCC(=O)Nn2c(C)nc3ccccc3c2=O)c1	49	8	20	47*	23	-55	28
O=C(Nc1ccc(OCC(F)(F)C(F)F)c(C(F)(F)F)c1)c1ccccc1	12	14	.	26	28	-11	.
CC(=O)N(C(C)=O)c1c(C#N)c(C)n(-c2ccccc2)c1C(=O)c1ccccc1	37	19	19	41*	20	3	20
CS(=O)(=O)Nc1ccc(C(=O)N2CC(=O)Nc3ccccc32)cc1	6	4	5	1	-11	29	.
CCn1c(=S)sc2c(=O)n(-c3ccccc3)c(SC)nc21	42	3	-6	48*	37	-25	49*
Brc1ccc(-c2ccc(/C=N/Nc3nc(N4CCOCC4)nc(N4CCOCC4)n3)o2)cc1	11	18	-8	3	7	-27	.
COc1ccc(/C=C2\SC(=S)N(CCCC(=O)N3CCOCC3)C2=O)cc1	34	14	6	25	8	-6	.
Cc1cc(C)c(NC(=O)CNC(=O)c2cc([N+](=O)[O-])ccc2N2CCOCC2)c(C)c1	5	29	.	-9	-5	11	.
